Drawing on PMC5913336, “True equilibrium measurement of transcription factor-DNA binding affinities using automated polarization microscopy”, this text covers binding signal for 39 sequences.

The assay deals with T1, Slp1-FL (Drosophila melanogaster, UniProt P32030).
T1 sequence: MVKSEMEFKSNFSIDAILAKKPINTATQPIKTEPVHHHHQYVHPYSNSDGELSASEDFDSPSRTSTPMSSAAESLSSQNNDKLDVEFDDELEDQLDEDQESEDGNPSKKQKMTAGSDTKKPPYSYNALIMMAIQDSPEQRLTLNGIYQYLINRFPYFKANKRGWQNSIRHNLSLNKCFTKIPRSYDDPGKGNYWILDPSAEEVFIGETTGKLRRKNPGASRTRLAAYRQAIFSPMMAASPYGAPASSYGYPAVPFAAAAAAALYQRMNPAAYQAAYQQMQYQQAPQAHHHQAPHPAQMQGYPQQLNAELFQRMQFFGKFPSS
Kind of assay: FP; 33 mM phosphate pH 7.0, 90 mM NaCl, 0.01% Tween 20, 0.1 mM DTT, 0.5% agarose; room temperature. The following applies: tags: N-GST (pGEX-6P-1, kept); dsDNA, one strand shown.
Take ACGTGTTTACACTTT: the binding signal was 1.35 Kd / Kd of best base at the position.
With ACGTGTTTAAACTTA the figure was 44.8 Kd / Kd of best base at the position; with ACGTTTTTACACTTA, 21.2 Kd / Kd of best base at the position.
As for TCGTGTTTACACTTA, the binding signal was 1.19 Kd / Kd of best base at the position.
For ACGTGTTTACACGTA, the binding signal is 2.9 Kd / Kd of best base at the position.
With ACGTGTTTATACTTA, the binding signal was 2.63 Kd / Kd of best base at the position.
Regarding ACGTGTTTACTCTTA, the binding signal is 2.44 Kd / Kd of best base at the position.
ACATGTTTACACTTA: the binding signal was 1.13 Kd / Kd of best base at the position.
With ACGTGTTTACACTAA the figure was 10.7 Kd / Kd of best base at the position.
With ACGTGTTAACACTTA the figure was 14 Kd / Kd of best base at the position.
Regarding ATGTGTTTACACTTA, the binding signal was 1.95 Kd / Kd of best base at the position.
For the sequence AAGTGTTTACACTTA, the binding signal is 8.32 Kd / Kd of best base at the position.
With ACGTGTTCACACTTA the figure was 37.4 Kd / Kd of best base at the position; with ACGTGTTTCCACTTA, 15.2 Kd / Kd of best base at the position.
With ACGAGTTTACACTTA the figure was 30.1 Kd / Kd of best base at the position.
With ACGTGTCTACACTTA the figure was 22.3 Kd / Kd of best base at the position; with ACGTGTTTGCACTTA, 23.1 Kd / Kd of best base at the position; with ACGTGTTTACATTTA, 1.28 Kd / Kd of best base at the position.
With ACGTATTTACACTTA, the binding signal was 3.26 Kd / Kd of best base at the position.
With ACGTGCTTACACTTA the figure was 16.8 Kd / Kd of best base at the position.
With ACGTGTTTACGCTTA, the binding signal is 1.83 Kd / Kd of best base at the position.
With ACGTGTTTACACTTC the figure was 1.33 Kd / Kd of best base at the position; with ACGTGATTACACTTA, 19 Kd / Kd of best base at the position.
With ACGTGTATACACTTA the figure was 19.4 Kd / Kd of best base at the position; with ACGCGTTTACACTTA, 14.2 Kd / Kd of best base at the position.
With ACGTGTTTACACTGA the figure was 1.18 Kd / Kd of best base at the position.
Consider ACGTGTTTACACCTA, for which the binding signal is 2.68 Kd / Kd of best base at the position.
Regarding ACGTGTTTACAGTTA, the binding signal was 2.11 Kd / Kd of best base at the position.
With ACGTGTTTACACATA the figure was 9.38 Kd / Kd of best base at the position.
With ACGTGTTTACAATTA the figure was 2.79 Kd / Kd of best base at the position.
With AGGTGTTTACACTTA, the binding signal is 1.71 Kd / Kd of best base at the position.
On to ACGTGGTTACACTTA, for which the binding signal is 14.4 Kd / Kd of best base at the position.
Regarding ACGTGTTTACCCTTA, the binding signal is 2.19 Kd / Kd of best base at the position.
On to ACGTGTTTTCACTTA, for which the binding signal is 13 Kd / Kd of best base at the position.
As to ACGTGTTGACACTTA, the binding signal is 5.44 Kd / Kd of best base at the position.
Regarding ACCTGTTTACACTTA, the binding signal is 3.03 Kd / Kd of best base at the position.
As for ACGTGTTTACACTCA, the binding signal was 3.73 Kd / Kd of best base at the position.
On to ACGTGTGTACACTTA, for which the binding signal is 7.74 Kd / Kd of best base at the position.
With GCGTGTTTACACTTA the figure was 1.21 Kd / Kd of best base at the position.
